{"source": "PubChem BioAssay (NCI)", "assay": "NCI Yeast Anticancer Drug Screen. Data for the rad18 strain (AID 177)", "conditions": "S. cerevisiae rad18 mutant growth inhibition, stronger effect = higher value", "description": "Growth inhibition of yeast strains with defined genetic alterations is measured as a screen for potential anti-cancer activity. Selected strains with alterations in DNA damage repair or cell cycle control were exposed to compounds and growth inhibition was measured relative to vehicle treated controls. The strain used in this assay is rad18", "note": "The panel holds about 79,000 compounds, 15% with a hit somewhere; the sample as a whole holds those more often. Unmarked numbers belong to inactive results. Active and inactive are the calls of the source. Rule as the data show it: active = growth inhibition above about 70%; inactive = the rest."}
{"smiles": "O=S(=O)(CCC[C@H]1[C@@H](CCOCc2ccccc2)C2CCCN1O2)c1ccccc1", "note": "(stereo not given in full)", "values": [{"measurement": "growth inhibition", "setting": "at 1.2 µM", "value": 2, "unit": "%"}, {"measurement": "growth inhibition", "setting": "at 3.7 µM", "value": 6, "unit": "%"}, {"measurement": "growth inhibition", "setting": "at 11.0 µM", "value": 4, "unit": "%"}, {"measurement": "growth inhibition", "setting": "at 33.0 µM", "value": 7, "unit": "%"}, {"measurement": "growth inhibition", "setting": "at 100.0 µM", "value": 19, "unit": "%"}]}
{"smiles": "CCN(CC)CCSc1c2ccccc2nc2cc(NCC(=O)Nc3ccccc3-c3ccccc3NC(=O)CNc3ccc4c(SCCN(CC)CC)c5ccccc5nc4c3)ccc12", "values": [{"measurement": "growth inhibition", "setting": "at 1.2 µM", "value": 16, "unit": "%"}, {"measurement": "growth inhibition", "setting": "at 3.7 µM", "value": 12, "unit": "%"}, {"measurement": "growth inhibition", "setting": "at 11.0 µM", "value": 11, "unit": "%"}, {"measurement": "growth inhibition", "setting": "at 33.0 µM", "value": 69, "unit": "%"}, {"measurement": "growth inhibition", "setting": "at 100.0 µM", "value": "97% (active)"}]}
{"smiles": "CN1CCN(c2ccc3nc(-c4ccc5nc(-c6ccc(O)cc6)[nH]c5c4)[nH]c3c2)CC1", "values": [{"measurement": "growth inhibition", "setting": "at 1.2 µM", "value": -12, "unit": "%"}, {"measurement": "growth inhibition", "setting": "at 3.7 µM", "value": -29, "unit": "%"}, {"measurement": "growth inhibition", "setting": "at 11.0 µM", "value": "97% (active)"}, {"measurement": "growth inhibition", "setting": "at 33.0 µM", "value": "97% (active)"}, {"measurement": "growth inhibition", "setting": "at 100.0 µM", "value": "97% (active)"}]}
{"smiles": "c1cc2ccc3cc4ncccc4c4ccc(c1)c2c34", "values": [{"measurement": "growth inhibition", "setting": "at 1.2 µM", "value": 4, "unit": "%"}, {"measurement": "growth inhibition", "setting": "at 3.7 µM", "value": 7, "unit": "%"}, {"measurement": "growth inhibition", "setting": "at 11.0 µM", "value": 35, "unit": "%"}, {"measurement": "growth inhibition", "setting": "at 33.0 µM", "value": "87% (active)"}, {"measurement": "growth inhibition", "setting": "at 100.0 µM", "value": "90% (active)"}]}
{"smiles": "C[Si](C)(C)Cc1ccccc1C(=O)O", "values": [{"measurement": "growth inhibition", "setting": "at 1.2 µM", "value": 2, "unit": "%"}, {"measurement": "growth inhibition", "setting": "at 3.7 µM", "value": 3, "unit": "%"}, {"measurement": "growth inhibition", "setting": "at 11.0 µM", "value": 1, "unit": "%"}, {"measurement": "growth inhibition", "setting": "at 33.0 µM", "value": 65, "unit": "%"}, {"measurement": "growth inhibition", "setting": "at 100.0 µM", "value": "97% (active)"}]}
{"smiles": "N=C(N)c1ccc(N=Nc2c(O)ccc3c2[nH]c2ccccc23)cc1", "values": [{"measurement": "growth inhibition", "setting": "at 1.2 µM", "value": -10, "unit": "%"}, {"measurement": "growth inhibition", "setting": "at 3.7 µM", "value": 11, "unit": "%"}, {"measurement": "growth inhibition", "setting": "at 11.0 µM", "value": "93% (active)"}, {"measurement": "growth inhibition", "setting": "at 33.0 µM", "value": "96% (active)"}, {"measurement": "growth inhibition", "setting": "at 100.0 µM", "value": "95% (active)"}]}
{"smiles": "C[n+]1c(-c2ccc(NC(=O)c3ccc(C(=O)Nc4ccc(-c5cn6ccccc6[n+]5C)cc4)cc3)cc2)cn2ccccc21", "values": [{"measurement": "growth inhibition", "setting": "at 1.2 µM", "value": 4, "unit": "%"}, {"measurement": "growth inhibition", "setting": "at 3.7 µM", "value": 2, "unit": "%"}, {"measurement": "growth inhibition", "setting": "at 11.0 µM", "value": 24, "unit": "%"}, {"measurement": "growth inhibition", "setting": "at 33.0 µM", "value": "81% (active)"}, {"measurement": "growth inhibition", "setting": "at 100.0 µM", "value": "92% (active)"}]}
{"smiles": "CCCC#CCOC(=O)c1cc([N+](=O)[O-])cc([N+](=O)[O-])c1", "values": [{"measurement": "growth inhibition", "setting": "at 1.2 µM", "value": 4, "unit": "%"}, {"measurement": "growth inhibition", "setting": "at 3.7 µM", "value": "81% (active)"}, {"measurement": "growth inhibition", "setting": "at 11.0 µM", "value": "99% (active)"}, {"measurement": "growth inhibition", "setting": "at 33.0 µM", "value": "99% (active)"}, {"measurement": "growth inhibition", "setting": "at 100.0 µM", "value": "99% (active)"}]}
